# According to PubChem BioAssay (EPA / NIEHS):
# Several values for one entry are separate records, joined by “and”; a condition that tells them apart may be missing. Equal values may be shown once. A structure can be active in one record and inactive in another. Activity calls are given as the source filed them. The calls were made as follows: active = hit-call score of the fitted dose curve at least 0.9, where 1 is the maximum; inactive = score below 0.9.
# Legend:
# [1] = read-out: Interleukin-8 (IL8), CXCL8 (gene 3576); experiment: BSK_MyoF_IL8: BioMAP Diversity Plus: MyoF Assay for Interleukin-8 (IL8) Biomarker Activity (AID 2284261); conditions: primary human lung fibroblasts
# Outline: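 Human lung fibroblast (MyoF system) cultures dosed for 24 h, then IL-8 measured by ELISA. Response taken relative to DMSO; parallel SRB total-protein staining for cytotoxicity.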
# Decorin, DCN (gene 1634) = experiment: BSK_MyoF_Decorin: BioMAP Diversity Plus: MyoF Assay for Decorin Biomarker Activity (AID 2284265); conditions: primary human lung fibroblasts
# Outline: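 Human lung fibroblast cultures were dosed for 24 h, and decorin was then measured by ELISA. Parallel cultures were stained with sulforhodamine B for total protein as a cytotoxicity check. Gain of signal was fitted relative to DMSO.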
# [2] = read-out: Matrix Metallopeptidase 1 (MMP1), MMP1 (gene 4312); experiment: BSK_MyoF_MMP1: BioMAP Diversity Plus: MyoF Assay for Matrix Metallopeptidase 1 (MMP1) Biomarker Activity (AID 2284268); conditions: primary human lung fibroblasts
# Outline: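 Human lung fibroblast primary cells; MMP1 measured by ELISA 24 h after dosing, fitted in the positive direction relative to DMSO. Parallel SRB staining (0.1%, after 10% TCA fixation, 560 nm) assesses overt cytotoxicity.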
# [3] = BSK_MyoF_SRB: Viability Assessment in the BioMAP Diversity Plus: MyoF Assay (AID 2284267); conditions: primary human lung fibroblasts;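 also: total protein by SRB absorbance in parallel cultures as cytotoxicity measure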
# Outline: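 Confluent human lung fibroblasts were exposed to test chemicals for 24 h. Parallel wells were then fixed in 10% TCA, stained with 0.1% sulforhodamine B and measured at 560 nm. DMSO served as baseline for curve fitting.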
# [4] = read-out: Monocyte Chemoattractant Protein-1 (MCP1), CCL2 (gene 6347); experiment: BSK_BF4T_MCP1: BioMAP Diversity Plus: BF4T Assay for Monocyte Chemoattractant Protein-1 (MCP1) Biomarker Activity (AID 2284259); conditions: primary human bronchial epithelial cells with fibroblasts
# Description: (§1) BSK_BF4T is a cell-based, multiplexed-readout assay that uses bronchial epithelial cells and dermal fibroblasts, a human vascular primary cell, with measurements taken at 24 hours after chemical dosing in a microplate: 96-well plate.BSK_BF4T_MCP1 is an assay component measured in the BSK_BF4T assay. It measures MCP-1 antibody related to regulation of gene expression using ELISA technology.Data from the assay component BSK_BF4T_MCP1 was analyzed at the endpoint, BSK_BF4T_MCP1, in the positive analysis fitting direction relative to DMSO as the negative control and baseline of activity. Using a type of binding reporter, gain or loss-of-signal activity can be used to understand protein changes. […]
# (§2) The levels of cell surface (or secreted, indicated by the prefix "s") biomarker endpoints were measured by ELISA. Overt cytotoxicity to cells in confluent adherent cultures (all systems other than the BT system) was assessed by measuring total protein levels using sulforhodamine B (SRB) staining in parallel cultures at the time of biomarker measurements, indicated as SRB endpoints. For proliferation assays for adherent cell types, individual cell types are cultured at sub-confluence and relative cell numbers quantified by SRB staining at time points optimized for each system (48 h: 3C and CASM3C systems; 72 h: BT and HDF3CGF systems; 96 h: SAg system). […] Plates were read after 6 h.
# [5] = read-out: Intercellular Adhesion Molecule 1 (ICAM1), ICAM1 (gene 3383); experiment: BSK_BF4T_ICAM1: BioMAP Diversity Plus: BF4T Assay for Intercellular Adhesion Molecule 1 (ICAM1) Biomarker Activity (AID 2284260); conditions: primary human bronchial epithelial cells with fibroblasts
# Description: as §1, with “plate.BSK_BF4T_ICAM1” for “plate.BSK_BF4T_MCP1”, “ICAM-1” for “MCP-1”, “BSK_BF4T_ICAM1” for “BSK_BF4T_MCP1”, “BSK_BF4T_ICAM1,” for “BSK_BF4T_MCP1,”
# as §2
# CD90, THY1 (gene 7070) = experiment: BSK_BF4T_CD90: BioMAP Diversity Plus: BF4T Assay for CD90 Biomarker Activity (AID 2284262); conditions: primary human bronchial epithelial cells with fibroblasts
# Outline: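 CD90 levels by ELISA after 24 h treatment of human bronchial epithelial cell/dermal fibroblast cultures, analysed versus DMSO. Overt cytotoxicity checked in parallel cultures by sulforhodamine B staining.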
# [6] = read-out: Interleukin-8 (IL8), CXCL8 (gene 3576); experiment: BSK_BF4T_IL8: BioMAP Diversity Plus: BF4T Assay for Interleukin-8 (IL8) Biomarker Activity (AID 2284263); conditions: primary human bronchial epithelial cells with fibroblasts
# Outline: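 Human bronchial epithelial cells with dermal fibroblasts co-culture; IL-8 measured by ELISA 24 hours after dosing, fitted vs DMSO. Cytotoxicity tracked in parallel cultures by SRB total-protein staining.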
# [7] = read-out: Interleukin-1 alpha (IL1a), IL1A (gene 3552); experiment: BSK_BF4T_IL1a: BioMAP Diversity Plus: BF4T Assay for Interleukin-1 alpha (IL1a) Biomarker Activity (AID 2284264); conditions: primary human bronchial epithelial cells with fibroblasts
# Outline: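 ELISA read-out of IL-1α from bronchial epithelial cell/dermal fibroblast co-cultures 24 h after compound addition. Increases scored against DMSO negative control. Cytotoxicity monitored by sulforhodamine B staining of parallel cultures.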
# KRT18 (gene 3875) = experiment: BSK_BF4T_Keratin818: BioMAP Diversity Plus: BF4T Assay for Keratin 818 Biomarker Activity (AID 2284266); conditions: primary human bronchial epithelial cells with fibroblasts
# Outline: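 Keratin 8/18 levels quantified by ELISA after 24 h chemical treatment of bronchial epithelial cell/dermal fibroblast co-cultures, fitted in positive direction relative to DMSO. Parallel SRB staining tracks overt cytotoxicity.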
smiles,measurement,setting,value
Clc1cc(Cl)c(Cl)c(Cl)c1Cl,outcome,[1],inactive
same,outcome,"Decorin, DCN (gene 1634)",inactive
same,AC50,[2],23.2 µM (active)
CC=C(C)C=CC=C(C)C,outcome,[1],inactive
same,outcome,[3],inactive
same,outcome,[2],inactive
COC(OC)(C(=O)c1ccccc1)c1ccccc1,outcome,[1],inactive
same,outcome,[3],inactive
same,outcome,[2],inactive
O=C(Cl)c1c(Cl)c(Cl)c(C(=O)Cl)c(Cl)c1Cl,outcome,[1],inactive
same,outcome,[3],inactive
same,outcome,[2],inactive
CCOC(=O)C1=NOC(c2ccccc2)(c2ccccc2)C1,outcome,[1],inactive
same,outcome,[3],inactive
same,outcome,[2],inactive
CCOC(=O)C1=NN(c2ccc(Cl)cc2Cl)C(C)(C(=O)OCC)C1 (stereo not given),outcome,[1],inactive
same,outcome,"Decorin, DCN (gene 1634)",inactive
same,outcome,[2],inactive
CC/C=C\CCOC(=O)c1ccccc1O,outcome,[1],inactive
same,outcome,[2],inactive
O=C(O)C(F)(F)C(F)(F)C(F)(F)C(F)(F)C(=O)O,outcome,[4],inactive
same,outcome,[5],inactive
same,outcome,[1],inactive
same,outcome,"CD90, THY1 (gene 7070)",inactive
same,outcome,[6],inactive
same,outcome,[7],inactive
same,outcome,KRT18 (gene 3875),inactive
same,outcome,[2],inactive
c1ccc2c(c1)[nH]c1ccccc12,outcome,[1],inactive
same,outcome,"Decorin, DCN (gene 1634)",inactive
same,outcome,[3],inactive
same,outcome,[2],inactive
CC(c1cc(C(C)(C)C)cc(C(C)(C)C)c1O)c1cc(C(C)(C)C)cc(C(C)(C)C)c1O,outcome,[1],inactive
same,outcome,[2],inactive
CC(C)c1cccc(C(C)C)c1N,outcome,[1],inactive
same,outcome,"Decorin, DCN (gene 1634)",inactive
same,outcome,[2],inactive
O=C1CCCCCCCCCCCN1,outcome,[1],inactive
same,outcome,[2],inactive
Oc1c(Cl)cc(Cl)c(Cl)c1Cl,outcome,[1],inactive
same,AC50,"Decorin, DCN (gene 1634)",37.4 µM (active)
same,outcome,[2],inactive
CCCCCCCCC(CO)CCCCCC (stereo not given),outcome,[1],inactive
same,outcome,"Decorin, DCN (gene 1634)",inactive
same,outcome,[2],inactive
COc1ccc(C(=O)/C(Br)=C\C(=O)O)cc1,AC50,[1],3.97 µM (active)
same,outcome,[1],inactive
same,AC50,[2],16.1 µM (active) and 20 µM (active)
c1ccc2sc(SSN3CCOCC3)nc2c1,outcome,[1],inactive
same,AC50,[3],31.5 µM (active)
same,AC50,[2],4.91 µM (active)
C[N+](C)(C)CCCNS(=O)(=O)C(F)(F)C(F)(F)C(F)(F)C(F)(F)C(F)(F)C(F)(F)C(F)(F)C(F)(F)F,outcome,[4],inactive
same,outcome,[5],inactive
same,outcome,[1],inactive
same,outcome,"CD90, THY1 (gene 7070)",inactive
same,outcome,[6],inactive
same,AC50,[7],30 µM (active)
same,outcome,[7],inactive
same,AC50,KRT18 (gene 3875),26.5 µM (active) and 5.95 µM (active)
same,AC50,[2],49.2 µM (active) and 41 µM (active)
CCN1CN(CC)CN(CC)C1,outcome,[1],inactive
same,outcome,"Decorin, DCN (gene 1634)",inactive
same,outcome,[2],inactive
CC=C(C)C(C)=O,outcome,[1],inactive
same,outcome,"Decorin, DCN (gene 1634)",inactive
same,outcome,[3],inactive
same,outcome,[2],inactive
C=CC(=O)NCOCCCC,outcome,[1],inactive
same,outcome,[3],inactive
same,outcome,[2],inactive
C=CC(=O)OCCCCCCCC(C)C,outcome,[1],inactive
same,outcome,[2],inactive
C=CC(=O)NC(C)(C)C,outcome,[1],inactive
same,outcome,[2],inactive
CC1(C)CC(O)CC(C)(C)N1[O],outcome,[1],inactive
same,outcome,"Decorin, DCN (gene 1634)",inactive
same,outcome,[2],inactive
Oc1ccc(/C=C/c2cc(O)cc(O)c2)cc1,outcome,[1],inactive
same,outcome,[3],inactive
same,outcome,[2],inactive
Fc1ccc(Br)cc1,outcome,[1],inactive
same,outcome,[2],inactive
C=CC(=O)OCCCCCCOC(=O)C=C,outcome,[1],inactive
same,AC50,[2],4.83 µM (active)
CCC1(C)C(=O)N(Cl)C(=O)N1Cl (stereo not given),outcome,[1],inactive
same,outcome,[2],inactive
Nc1cccc(N)n1,outcome,[1],inactive
same,outcome,[2],inactive
CC1=CC=C(C(C)C)CC1,outcome,[1],inactive
same,outcome,[2],inactive
CCNc1nc(NC(C)(C)C)nc(OC)n1,outcome,[1],inactive
same,outcome,[2],inactive
COc1ccc(C(=O)c2ccccc2)c(O)c1,outcome,[1],inactive
same,outcome,[2],inactive
CCc1cccc(C)c1N(C(=O)CS(=O)(=O)O)C(C)COC (stereo not given),outcome,[1],inactive
same,outcome,[2],inactive
CCCCCCOC(=O)CCCCC(=O)OCCCCCC,outcome,[1],inactive
same,outcome,[2],inactive
O=C(Oc1ccccc1)c1ccccc1C(=O)Oc1ccccc1,outcome,[1],inactive
same,outcome,[2],inactive
C=CC(=O)OCC(C)OCC(C)OCC(C)OC(=O)C=C (stereo not given),outcome,[1],inactive
same,AC50,[2],35.1 µM (active)
CC(Cl)COP(=O)(OCC(C)Cl)OCC(C)Cl (stereo not given),outcome,[1],inactive
same,outcome,[2],inactive
CC(C)[N+](C)(CCOC(=O)C1c2ccccc2Oc2ccccc21)C(C)C,outcome,[1],inactive
same,outcome,[2],inactive
CCCCCC1=CCCC1=O,outcome,[1],inactive
same,outcome,[2],inactive
CCCCC1C(=O)N(c2ccccc2)N(c2ccccc2)C1=O,outcome,[1],inactive
same,outcome,[2],inactive
CCOC(=O)/C=C\C(=O)OCC,outcome,[1],inactive
same,outcome,[2],inactive
C=CCCCCCCCCC=O,outcome,[1],inactive
same,outcome,[2],inactive
C=C(C)C(=O)OCCCCCCCCCCCC,outcome,[1],inactive
same,outcome,[2],inactive
CCCCCCCCCCCC(C)=O,outcome,[1],inactive
same,outcome,[2],inactive
CCCCCCCO,outcome,[1],inactive
same,outcome,[2],inactive
CCCCCCC=O,outcome,[1],inactive
same,outcome,[2],inactive
CC/C=C\C/C=C\C/C=C\CCCCCCCC(=O)OC,AC50,[1],20 µM (active)
same,AC50,[2],36.5 µM (active)
O=C1CCCCCCCCCCC1,outcome,[1],inactive
same,outcome,[2],inactive
CC(C)CCCCCOC(=O)CS,outcome,[1],inactive
same,outcome,[2],inactive
Cc1c(O)cccc1O,outcome,[1],inactive
same,outcome,[2],inactive
